Hit rate of the full screen: of about 5,500 compounds, about 2,000 (36%) were called active. Not shown: some 18% with an inconclusive outcome. Cut-off read from the data, not from the text of the source: active = normalized growth mostly below about 0.91 (no sharp cut-off); inconclusive = no clear call, values can overlap the other calls; inactive = mostly above about 0.92. Some of the results follow.
Assay: chemical genetic growth profiling, strain panel (AID 1159580);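 note: tested at 20 µM; growth read once vehicle control cultures reached saturation at 30 °C; 1 = growth at the plate median or of vehicle wells; lower values mean less growth of the strain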
Conditions: S. cerevisiae deletion strains, growth OD

Measured: normalized growth

CC(=O)O[C@H]1CC2CCC3C(CC[C@@]4(C)C3C[C@H]([N+]3(C)CCCCC3)[C@@H]4OC(C)=O)[C@@]2(C)C[C@@H]1[N+]1(C)CCCCC1 (stereo not given in full)
inactive: locus YAL021C, strain ccr4, stronger effect = lower value 1.02 | locus YAL026C, strain drs2, stronger effect = lower value 1.02 | locus YAL030W, strain snc1, stronger effect = lower value 1.02 | locus YBL061C, strain skt5, stronger effect = lower value 1.01 | locus YBR009C, strain hhf1, stronger effect = lower value 1.03 | locus YBR023C, strain chs3, stronger effect = lower value 1.03 | locus YBR171W, strain sec66, stronger effect = lower value 1.04 | locus YBR231C, strain swc5, stronger effect = lower value 1.02 | locus YBR279W, strain paf1, stronger effect = lower value 1.01 | locus YCL011C, strain gbp2, stronger effect = lower value 1.02 | locus YCL016C, strain dcc1, stronger effect = lower value 1.02 | locus YCL061C, strain MRC1, stronger effect = lower value 1.02 | locus YCL069W, strain vba3, stronger effect = lower value 1.01 | locus YCR088W, strain abp1, stronger effect = lower value 1.01 | locus YDL005C, strain med2, stronger effect = lower value 1.02 | locus YDL040C, strain nat1, stronger effect = lower value 1.02 | locus YDR001C, strain nth1, stronger effect = lower value 1.01 | locus YDR069C, strain doa4, stronger effect = lower value 1.02 | locus YDR137W, strain rgp1, stronger effect = lower value 1.04 | locus YDR159W, strain sac3, stronger effect = lower value 1.04 | locus YDR195W, strain ref2 0.978 | locus YDR297W, strain sur2, stronger effect = lower value 1.01 | locus YDR334W, strain swr1, stronger effect = lower value 1.01 | locus YDR335W, strain msn5, stronger effect = lower value 1.02 | locus YDR392W, strain spt3, stronger effect = lower value 0.943 | locus YEL003W, strain gim4, stronger effect = lower value 1.02 | locus YEL037C, strain rad23, stronger effect = lower value 1.02 | locus YEL061C, strain CIN8 (second series), stronger effect = lower value 1.02 | locus YER015W, strain faa2, stronger effect = lower value 1.01 | locus YER016W, strain bim1, stronger effect = lower value 1.02 | locus YER111C, strain swi4, stronger effect = lower value 1.01 | locus YER155C, strain BEM2 (second series), stronger effect = lower value 1.03 | locus YFR010W, strain ubp6, stronger effect = lower value 1.01 | locus YGL167C, strain pmr1, stronger effect = lower value 1.02 | locus YGL173C, strain kem1, stronger effect = lower value 1.03 | locus YGL227W, strain vid30, stronger effect = lower value 1.01 | locus YGL240W, strain doc1, stronger effect = lower value 1.02 | locus YGL253W, strain hxk2, stronger effect = lower value 1.02 | locus YHR013C, strain ard1, stronger effect = lower value 1.01 | locus YHR027C, strain rpn1, stronger effect = lower value 1.01 | locus YHR030C, strain SLT2, stronger effect = lower value 1.04 | locus YHR079C, strain IRE1, stronger effect = lower value 1.03 | locus YHR142W, strain chs7, stronger effect = lower value 1.02 | locus YJL092W, strain hpr5, stronger effect = lower value 1.01 | locus YJL095W, strain BCK1 (second series), stronger effect = lower value 1.02 | locus YJL095W, strain BCK1, stronger effect = lower value 1.02 | locus YJL115W, strain asf1, stronger effect = lower value 1.03 | locus YJL129C, strain trk1, stronger effect = lower value 1.02 | locus YJL154C, strain vps35, stronger effect = lower value 1.01 | locus YJL164C, strain tpk1, stronger effect = lower value 1.01 | locus YJL166W, strain qcr8, stronger effect = lower value 1.02 | locus YJL187C, strain SWE1, stronger effect = lower value 1.02 | locus YJR066W, strain TOR1, stronger effect = lower value 0.979 | locus YKL160W, strain elf1, stronger effect = lower value 1.02 | locus YKR026C, strain gcn3, stronger effect = lower value 1 | locus YKR091W, strain srl3, stronger effect = lower value 1.02 | locus YLL001W, strain dnm1, stronger effect = lower value 1.02 | locus YLL026W, stronger effect = lower value 1.03 | locus YLL041C, strain sdh2, stronger effect = lower value 1.02 | locus YLR027C, strain aat2, stronger effect = lower value 1.02 | locus YLR113W, strain HOG1, stronger effect = lower value 0.988 | locus YLR221C, strain rsa3, stronger effect = lower value 1.01 | locus YLR258W, strain gsy2, stronger effect = lower value 1.02 | locus YLR262C, strain YPT6 (second series), stronger effect = lower value 1.04 | locus YLR320W, strain mms22, stronger effect = lower value 1.01 | locus YLR342W, strain FKS1, stronger effect = lower value 1.03 | locus YLR357W, strain rsc2, stronger effect = lower value 0.991 | locus YLR370C, strain arc18, stronger effect = lower value 1.03 | locus YLR384C, strain iki3, stronger effect = lower value 1.01 | locus YML120C, strain ndi1, stronger effect = lower value 1.01 | locus YMR058W, strain fet3, stronger effect = lower value 1.02 | locus YMR125W, strain sto1, stronger effect = lower value 1.02 | locus YMR129W, stronger effect = lower value 1.02 | locus YMR205C, strain PFK2, stronger effect = lower value 1.02 | locus YMR231W, strain pep5, stronger effect = lower value 1.01 | locus YNL071W, strain lat1, stronger effect = lower value 1.01 | locus YNL183C, strain NPR1, stronger effect = lower value 0.974 | locus YNL209W, strain ssb2, stronger effect = lower value 1.01 | locus YNL248C, strain rpa49, stronger effect = lower value 0.988 | locus YNL322C, strain KRE1 (second series), stronger effect = lower value 1.02 | locus YNR049C, strain mso1, stronger effect = lower value 1.01 | locus YOR001W, strain rrp6, stronger effect = lower value 1.03 | locus YOR070C, strain gyp1, stronger effect = lower value 1.02 | locus YOR080W, strain dia2, stronger effect = lower value 1.03 | locus YOR083W, strain WHI5, stronger effect = lower value 1.02 | locus YOR106W, strain vam3, stronger effect = lower value 1.02 | locus YOR231W, strain MKK1, stronger effect = lower value 1.03 | locus YOR265W, strain rbl2, stronger effect = lower value 1.02 | locus YOR270C, strain vph1, stronger effect = lower value 1.05 | locus YOR290C, strain snf2, stronger effect = lower value 1.02 | locus YPL051W, strain arl3, stronger effect = lower value 1.02 | locus YPL078C, strain atp4, stronger effect = lower value 1.01 | locus YPL106C, strain sse1, stronger effect = lower value 1 | locus YPL240C, strain hsp82, stronger effect = lower value 1.02 | locus YPL256C, strain CLN2, stronger effect = lower value 1.04
